61 molecules from PubChem BioAssay AID1851 (National Center for Advancing Translational Sciences (NCATS), 2009) can be followed below.

In all, about 16,000 compounds went through this assay and about 5,100 (32%) were called active. Another 25% or so got no clear call; they are omitted. Some of the results follow. A number with no mark means an inactive call. The call rests on the fitted dose curve; in most records, active means well fitted curve in the direction sought with a large enough effect; inconclusive means small, poorly fitted or top-dose-only effect, or effect the other way; inactive means no such curve, though single readings can be large or run the other way.
On the % scale 0 is the no-effect control and ±100 the full control effect.

Cytochrome P450 3A4 (Homo sapiens), sequence (P08684 whole entry, looked up): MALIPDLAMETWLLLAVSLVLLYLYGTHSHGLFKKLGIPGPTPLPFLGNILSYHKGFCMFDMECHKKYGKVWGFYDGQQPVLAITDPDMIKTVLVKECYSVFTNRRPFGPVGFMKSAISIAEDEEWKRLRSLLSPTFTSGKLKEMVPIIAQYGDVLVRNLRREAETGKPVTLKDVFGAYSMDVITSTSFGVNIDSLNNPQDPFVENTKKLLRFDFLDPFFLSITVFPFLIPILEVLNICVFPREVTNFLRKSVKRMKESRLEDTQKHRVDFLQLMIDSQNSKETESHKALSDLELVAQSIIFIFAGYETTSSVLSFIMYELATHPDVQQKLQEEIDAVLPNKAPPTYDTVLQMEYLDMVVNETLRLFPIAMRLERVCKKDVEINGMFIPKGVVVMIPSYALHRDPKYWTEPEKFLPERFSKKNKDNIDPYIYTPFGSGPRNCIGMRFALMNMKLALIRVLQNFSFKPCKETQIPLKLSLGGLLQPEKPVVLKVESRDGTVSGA

The assay has as its target Cytochrome P450 3A4 (Homo sapiens) (UniProt P08684). In words: Cytochrome panel assay with activity outcomes. Conditions: recombinant CYP, pro-luciferin dealkylation, luminescence, p450-cyp3a4; series mostly up to 57.1 µM.
As usually defined, the AC50 is the midpoint of the concentration-response curve, whichever way the signal moves. `COCCNC(=O)C1CCN(S(=O)(=O)N2CCC3(CC2)OCCO3)CC1`: the AC50 result was “inactive”. Same read-out and setting: as for `CCCSc1nc(C)cc(C)c1C(N)=O`, the entry is “inactive”. The same measure, in the same setting: for `CCn1c(SCC(=O)NC(=O)NCc2ccco2)nnc1-c1cccs1` the value was 1.26 µM (active); for `COC(=O)[C@@]1(Cc2ccc(F)cc2)[C@H]2c3cc(C(=O)N4CCCC4)n(CCCNc4ncc(C(F)(F)F)cc4Cl)c3C[C@H]2CN1C(=O)c1ccccc1`, 2.51 µM (active); for `COC(=O)[C@@]1(Cc2ccc(F)cc2)[C@H]2c3cc(C(=O)N4CCCC4)n(Cc4ccc(Cl)c(C(F)(F)F)c4)c3C[C@H]2CN1C(=O)c1ccccc1`, 2.51 µM (active). As to `Cc1ccc(NC(=O)/C(=C\c2cccc([N+](=O)[O-])c2)NC(=O)c2cccs2)cc1`, the AC50 is 0.398 µM (active). Consider `C=CCN(CC=C)C(=S)NC(=O)c1ccc(OC)c(Br)c1`, for which the AC50 was 0.891 µM (active). The same measure, in the same setting: for `COc1cc2c(cc1NC(=O)Nc1ccccc1)oc1ccccc12` the value was “inactive”; for `CCCN1C(=O)C2(/C(=C(\O)c3ccc4c(c3)OCCO4)C(=O)C(=O)N2CCCOC)c2ccccc21` (stereo unspecified), “inactive”; for `CSc1cc(C)nc(NC(C)=O)n1`, “inactive”. As for `O=C(O)c1ccccc1N[C@H](c1ccccc1)c1ccc2cccnc2c1O`, the activity, negative = inhibition was -13.5% [at 11.4 µM]. Take `CCNc1nnc(-c2ccncc2)s1`: the activity, negative = inhibition is -14.1% [at 11.4 µM]. Take `COc1ccccc1CNc1ncnc2ccc(-c3c(C)noc3C)cc12`: the half-maximal activity concentration (AC50) was 12.6 µM (active). Same read-out and setting: for `COc1ccc(/C=C2\CCCC3C2=NN(C(=O)c2ccco2)C3c2ccc(OC)c(OC)c2)cc1OC` (stereo unspecified) the value was 7.94 µM (active). Take `CC(C)CCN1CC(C(=O)N2CCN(c3ccc(F)cc3)CC2)CC1=O` (stereo unspecified): the AC50 entry was “inactive”. Take `O=C(N/N=C/c1c[nH]c2ccccc12)c1cc(-c2ccc(-c3ccccc3)cc2)n[nH]1`: the activity, negative = inhibition is -5.85% [at 2.29 µM]. With `Cc1ccc(NC(=O)Nc2nc(-c3ccc(C)s3)cs2)cc1`, the activity, negative = inhibition is -0.444% [at 2.29 µM].

Regarding `CCOC(=O)c1ccc(N/C(=N\S(=O)(=O)c2ccccc2C)c2ccccc2)cc1`, the AC50 was 2 µM (active). Take `CCOc1cc(NC(=S)NCC2CCCO2)c(OCC)cc1NC(=O)c1ccccc1C` (stereo unspecified): the half-maximal activity concentration (AC50) is 12.6 µM (active). For the molecule `N#CCCn1c(=O)c(-c2cc(F)cc(F)c2)nc2cnc(Nc3ccccc3)nc21`, the AC50 entry was “inactive”. With `COCCCN1C(=O)C(=O)/C(=C(/O)c2ccc(OC(C)C)c(C)c2)C1c1ccncc1` (stereo unspecified), the AC50 result was “inactive”. `FC(F)(F)c1ccccc1-c1nccc(N2CCNCC2)n1`: the AC50 entry is “inactive”. Consider `Nc1nc(Sc2ccc([N+](=O)[O-])c3nonc23)c2[nH]cnc2n1`, for which the activity, negative = inhibition is -24.7% [at 11.4 µM]. Regarding `Nc1nnnn1/N=C\c1ccc(Cl)c([N+](=O)[O-])c1`, the AC50 result was “inactive”. Turning to `COc1ccc(NCc2nnc(SCc3ccccc3)n2-c2ccc(OC)cc2)cc1`, the AC50 was 5.01 µM (active). For the molecule `CC(C)NC(=O)c1ccc(-c2cccc(C(F)(F)F)c2)o1`, the AC50 result is “inactive”.

Turning to `CNc1cnn(-c2ccccc2)c(=O)c1Cl`, the AC50 entry was “inactive”. Take `Nc1nc(SCC(=O)Nc2ccccc2Sc2ccc(Cl)cc2)n[nH]1`: the half-maximal activity concentration (AC50) was 0.708 µM (active). On the same count and under the same terms, as for `COc1cc(-n2ccnc2SC)c(Cl)cc1Cl`, the figure is 14.1 µM (active). Regarding `CNc1cc(-c2ccccc2C)ncn1`, the AC50 entry is “inactive”.

On to `CC(C)(C)NCC[C@@H](O)c1cc(C(F)(F)F)nc2c(C(F)(F)F)cccc12`, for which the activity, negative = inhibition is -13.6% [at 11.4 µM].

For the molecule `CCCCOC(OCCCC)[C@H](O)CSc1ccc2ccccc2c1`, the concentration at half-maximal activity (AC50) is 5.01 µM (active). The same measure, in the same setting: for `O=C(c1csnn1)N1CCC2(CCCN(Cc3ccccc3)C2)CC1` the value was “inactive”; for `Cc1cc(OC(=O)c2ccccc2Cl)cc(=O)n1C`, “inactive”; for `COc1ccc(C2C(=O)N(C3CCCCCC3)CC(=O)N2Cc2ccccc2)cc1OC` (stereo unspecified), 4.47 µM (active). On the same count and under the same terms, for `COc1ccccc1NC(=O)C1=C(C)Nc2nc(-c3ccc(N(C)C)cc3)nn2C1c1ccncc1` (stereo unspecified) the value was 1.26 µM (active); for `CCC(=O)Nc1cc(-c2nn(C)c(=O)c3ccccc23)ccc1N1CCCCC1`, “inactive”.

For the molecule `COCCNc1nc(-c2cccc(OC)c2)nc2ccccc12`, the half-maximal activity concentration (AC50) was 5.01 µM (active). On to `NC1=NC2(CCCCCC2)n2c(nc3ccccc32)N1`, for which the AC50 entry was “inactive”. With `Cc1ccccc1NC(=O)CSc1nc(N2CCCCC2)nc(N2CCCCC2)n1`, the concentration at half-maximal activity (AC50) is 2 µM (active). Consider `O=C(O)c1cc(-c2ccc(-c3ccc(-c4cc(C(=O)O)c5cc(Cl)ccc5n4)cc3)cc2)nc2ccc(Cl)cc12`, for which the activity, negative = inhibition was 24.9% [at 11.4 µM]. For the molecule `Cc1ccc2nc(N3CCN(S(=O)(=O)c4ccc5c(c4)OCCO5)CC3)c(C#N)cc2c1`, the AC50 was 6.31 µM (active).

For the molecule `Cc1cc2c(cc1C)NC1=C(N2)O[C@H](c2c[nH]c3ccc(COc4ccccc4)cc23)C1=O`, the AC50 was 3.98 µM (active). Still for that read-out and setting: for `Cc1noc(C)c1C(=O)N1CCC2(CCCN(C(=O)NC(C)C)C2)CC1` the value was “inactive”.

As for `CCOc1c2ccc(C(=O)NC3CCCc4ccccc43)cc2nn1C` (stereo unspecified), the AC50 entry was “inactive”.

In the case of `COC(=O)[C@@]1(Cc2ccc(F)cc2)[C@H]2c3cc(C(=O)N4CCCC4)n(Cc4ccc(OC(F)(F)F)cc4)c3C[C@H]2CN1C(=O)c1ccccc1`, the AC50 was 2.51 µM (active).

As to `COC(=O)c1cc(OC)c(OC)cc1NC(=S)N1CCCCC1`, the AC50 is 3.98 µM (active).

With `COC(=O)c1sccc1NC(=O)CSc1cc(Cl)ccc1Cl`, the AC50 is 22.4 µM (active). As for `CNCCc1ccccn1`, the activity, negative = inhibition is -3.54% [at 25.6 µM].

For `Oc1ccccc1-c1cc(-c2ccccc2)no1`, the AC50 entry is “inactive”.

On to `CN(Cc1ccco1)c1ncnc2ccc(-c3cccc(NS(C)(=O)=O)c3)cc12`, for which the half-maximal activity concentration (AC50) was 5.01 µM (active). Still for that read-out and setting: for `c1cncc(CNc2ncncc2-c2cccnc2)c1` the value was 2 µM (active); for `COc1ccccc1-c1cc(NCc2cnc(C)cn2)ncn1`, “inactive”; for `COCC(=O)N1CCC2(CCN(Cc3ccccc3)CC2)CC1`, “inactive”.

Turning to `CN(C)C(=O)c1ccc(-c2ccc3ncnc(NCc4cccs4)c3c2)cc1`, the AC50 was 10 µM (active). On the same count and under the same terms, for `Oc1cc2c(cc1O)[C@H](c1ccccc1)CNCC2` the value was “inactive”. Turning to `O=C1CCC(c2ccccc2)=NN1c1nc2ccccc2s1`, the activity, negative = inhibition was -23.1% [at 11.4 µM]. As to `Cc1noc2ncnc(Oc3ccc4ccccc4c3)c12`, the AC50 entry was “inactive”.

In the case of `CN(CCC(=O)O)S(=O)(=O)c1ccccc1`, the activity, negative = inhibition is -26.6% [at 11.4 µM]. With `O=C(c1ccco1)N1CCC2(CC1)CN(c1cccc(-c3ccccc3)c1)C2`, the AC50 result was “inactive”.

On to `O=C(NC(=S)N(Cc1ccccc1)Cc1ccccc1)c1ccccc1F`, for which the AC50 is 15.8 µM (active).
